Several values for one entry are separate records, joined by “and”; a condition that tells them apart may be missing. Identical values can stand only once. The whole screen tested about 5,500 compounds, of which about 2,000 (36%) were called active. Inconclusive results (about 18%) are left out. Cut-off read from the data, not from the text of the source: active = normalized growth mostly below about 0.91 (no sharp cut-off); inconclusive = no clear call, values can overlap the other calls; inactive = mostly above about 0.92. The list shows a part of the results.
Assay: chemical genetic growth profiling, strain panel (AID 1159580);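 note: tested at 20 µM; growth read once vehicle control cultures reached saturation at 30 °C; 1 = growth at the plate median or of vehicle wells; lower values mean less growth of the strain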
Conditions: S. cerevisiae deletion strains, growth OD

Measured: normalized growth

CC1(C)C(=O)[C@@H]2O[C@@H]2[C@@]2(C)C1C[C@@H](O)[C@]1(C)C2CC[C@@]2(C)[C@H](c3ccoc3)OC(=O)C3OC321 (stereo partly specified)
inactive: locus YAL021C, strain ccr4, active compounds read low 0.981 | locus YAL026C, strain drs2, active compounds read low 0.969 | locus YAL030W, strain snc1, active compounds read low 0.982 | locus YBL061C, strain skt5, active compounds read low 0.989 | locus YBR009C, strain hhf1, active compounds read low 1 | locus YBR021W, strain FUR4, active compounds read low 0.965 | locus YBR023C, strain chs3, active compounds read low 0.998 | locus YBR171W, strain sec66, active compounds read low 0.994 | locus YBR229C, strain ROT2, active compounds read low 1 | locus YBR231C, strain swc5, active compounds read low 0.995 | locus YBR279W, strain paf1, active compounds read low 0.987 | locus YCL011C, strain gbp2, active compounds read low 0.999 | locus YCL016C, strain dcc1, active compounds read low 0.997 | locus YCL029C, strain bik1, active compounds read low 0.988 | locus YCL061C, strain MRC1, active compounds read low 1.01 | locus YCL069W, strain vba3, active compounds read low 0.999 | locus YCR088W, strain abp1, active compounds read low 1 | locus YDL005C, strain med2, active compounds read low 0.987 | locus YDL035C, strain GPR1, active compounds read low 0.998 | locus YDL040C, strain nat1, active compounds read low 0.998 | locus YDL074C, strain BRE1, active compounds read low 0.972 | locus YDL101C, strain DUN1, active compounds read low 1 | locus YDL134C, strain PPH21, active compounds read low 0.989 | locus YDL185W, strain tfp1, active compounds read low 0.997 | locus YDL192W, strain arf1, active compounds read low 0.988 | locus YDR001C, strain nth1, active compounds read low 1 | locus YDR069C, strain doa4, active compounds read low 0.999 | locus YDR101C, strain arx1, active compounds read low 0.971 | locus YDR137W, strain rgp1, active compounds read low 1 | locus YDR150W, strain NUM1, active compounds read low 1 | locus YDR159W, strain sac3, active compounds read low 0.998 | locus YDR162C, strain NBP2, active compounds read low 1 | locus YDR195W, strain ref2 0.989 | locus YDR297W, strain sur2, active compounds read low 0.99 | locus YDR318W, strain mcm21, active compounds read low 0.974 | locus YDR334W, strain swr1, active compounds read low 0.989 | locus YDR335W, strain msn5, active compounds read low 0.987 | locus YDR388W, active compounds read low 0.991 | locus YDR392W, strain spt3, active compounds read low 0.984 | locus YDR502C, strain sam2, active compounds read low 0.957 | locus YEL003W, strain gim4, active compounds read low 1.01 | locus YEL037C, strain rad23, active compounds read low 0.988 | locus YEL061C, strain CIN8 (second series), active compounds read low 1 | locus YER015W, strain faa2, active compounds read low 0.996 | locus YER016W, strain bim1, active compounds read low 0.995 | locus YER110C, active compounds read low 0.976 | locus YER111C, strain swi4, active compounds read low 0.996 | locus YER155C, strain BEM2 (second series), active compounds read low 1 | locus YER155C, strain BEM2, active compounds read low 1 | locus YER167W, strain BCK2, active compounds read low 1.01 | locus YFR010W, strain ubp6, active compounds read low 1 | locus YGL078C, strain dbp3, active compounds read low 0.985 | locus YGL086W, strain mad1, active compounds read low 0.977 | locus YGL167C, strain pmr1, active compounds read low 1.01 | locus YGL173C, strain kem1, active compounds read low 1 | locus YGL227W, strain vid30, active compounds read low 1 | locus YGL240W, strain doc1, active compounds read low 1 | locus YGL248W, strain PDE1, active compounds read low 0.998 | locus YGL253W, strain hxk2, active compounds read low 1 | locus YGR135W, strain pre9, active compounds read low 0.952 | locus YGR229C, strain SMI1, active compounds read low 0.981 | locus YGR252W, strain gcn5, active compounds read low 0.845 | locus YHR013C, strain ard1, active compounds read low 0.993 | locus YHR027C, strain rpn1, active compounds read low 0.997 | locus YHR030C, strain SLT2, active compounds read low 1.02 and 0.977 | locus YHR079C, strain IRE1 (second series), active compounds read low 0.991 | locus YHR079C, strain IRE1, active compounds read low 0.986 | locus YHR094C, strain hxt1, active compounds read low 0.989 | locus YHR129C, strain ARP1, active compounds read low 1 | locus YHR142W, strain chs7, active compounds read low 0.993 | locus YHR200W, strain rpn10, active compounds read low 0.982 | locus YIL066C, strain RNR3, active compounds read low 1.01 | locus YIL073C, strain SPO22, active compounds read low 0.992 | locus YIL125W, strain kgd1, active compounds read low 0.992 | locus YIR030C, strain dcg1, active compounds read low 0.994 | locus YJL092W, strain hpr5, active compounds read low 1 | locus YJL095W, strain BCK1 (second series), active compounds read low 0.994 | locus YJL095W, strain BCK1, active compounds read low 0.982 and 0.983 | locus YJL115W, strain asf1, active compounds read low 0.989 | locus YJL129C, strain trk1, active compounds read low 0.985 | locus YJL134W, strain LCB3, active compounds read low 0.997 | locus YJL154C, strain vps35, active compounds read low 0.999 | locus YJL164C, strain tpk1, active compounds read low 0.981 | locus YJL166W, strain qcr8, active compounds read low 0.983 | locus YJL168C, strain set2, active compounds read low 0.985 | locus YJL187C, strain SWE1 (second series), active compounds read low 0.984

— PubChem BioAssay AID1159580 (chemical genetic matrix, 2015)
